# Results taken from the supplement of paper PMC9135407.
# Several values for one entry are separate records, joined by “and”; a condition that tells them apart may be missing. Equal values may be shown once. Where a name gives a salt, the structure may show the parent alone. Hit rate of the full screen: of about 5,800 compounds, about 620 (11%) showed activity. Many of the other results were omitted from the sample, so actives are more common in it than they were. Values without a mark were called inactive.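 How the source made its calls: active = score above a cut-off or among the top three wells of a plate; in these data no inactive exceeds 0.85.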
# Test system: primary human hepatic stellate cells (donor 1)
# Assay: scaled lipid accumulation score (0 = DMSO-like, 1 = nortriptyline-like); higher = stronger HSC inactivation (lipid re-accumulation), active = hit call of the paper
# Details: 48 h
# [1] = library stock concentration: 10 mM
# [2] = library stock concentration: 3.33 mM
# [3] = library stock concentration: 1 mM
smiles,measurement,setting,value
O=C(O)c1ccc2[nH]cc(CCCCN3CC=C(c4ccccc4)CC3)c2c1 [Carmoxirole hydrochloride],scaled lipid accumulation score,[1],0.073
CN1C2CC(O)CC1C1OC12 (stereo not drawn) [Scopine],scaled lipid accumulation score,[2],≤ 0
same,scaled lipid accumulation score,[1],≤ 0
CCCCCCCCCCCCCCCC(=O)OCC(COP(=O)([O-])OCC[N+](C)(C)C)OC(C)=O (stereo not drawn),scaled lipid accumulation score,[3],0.014
C=C(C)[C@@H]1[C@H]2OC(=O)[C@@H]1[C@]1(O)C[C@H]3O[C@]34C(=O)O[C@H]2[C@]14C.CC(C)(O)[C@@H]1[C@H]2OC(=O)[C@@H]1[C@]1(O)C[C@H]3O[C@]34C(=O)O[C@H]2[C@]14C [Picrotin - Picrotoxinin],scaled lipid accumulation score,[1],≤ 0
c1cncc(C2=NCCC2)c1 [Myosmine],scaled lipid accumulation score,,≤ 0
CC(=O)OCC1=C(C(=O)[O-])N2C(=O)[C@@H](NC(=O)CCC[C@@H](N)C(=O)[O-])[C@H]2SC1.[Zn+2] [Cephalosporin C zinc salt],scaled lipid accumulation score,[1],0.329
COc1cc2c3cc1Oc1c(OC)c(OC)cc4c1[C@@H](Cc1cccc(c1)Oc1ccc(c(O)c1)C[C@@H]3N(C)CC2)N(C)CC4 [Berbamine hydrochloride],scaled lipid accumulation score,[1],≤ 0
COc1ccc(C[C@H]2NC[C@H](O)[C@H]2OC(C)=O)cc1 [Anisomycin] [listing 1 of 3 here],scaled lipid accumulation score,,1.05 (active)
COc1ccc(C[C@H]2NC[C@H](O)[C@H]2OC(C)=O)cc1 [Anisomycin] [listing 2 of 3 here],scaled lipid accumulation score,[1],0.806
COc1ccc(C[C@@H]2NC[C@@H](O)[C@@H]2OC(C)=O)cc1 [Anisomycin],scaled lipid accumulation score,library stock concentration: 18.8 mM,0.899 (active)
COc1ccc(C[C@H]2NC[C@H](O)[C@H]2OC(C)=O)cc1 [Anisomycin] [listing 3 of 3 here],scaled lipid accumulation score,[1],1.39 (active)
O[C@@H]1CCCC[C@H]1N1CCC(c2ccccc2)CC1 [L(-)-vesamicol hydrochloride],scaled lipid accumulation score,,≤ 0
CC(C)(C)NCC(O)COc1cccc2[nH]c(C#N)cc12 (stereo not drawn) [Cyanopindolol hemifumarate],scaled lipid accumulation score,[1],0.049
CC(C)[C@@H]1NC(=O)[C@H](C)OC(=O)[C@@H](C(C)C)NC(=O)[C@@H](C(C)C)OC(=O)[C@H](C(C)C)NC(=O)[C@H](C)OC(=O)[C@@H](C(C)C)NC(=O)[C@@H](C(C)C)OC(=O)[C@H](C(C)C)NC(=O)[C@H](C)OC(=O)[C@@H](C(C)C)NC(=O)[C@@H](C(C)C)OC1=O [Valinomycin],scaled lipid accumulation score,library stock concentration: 4.5 mM,0.447
CC1=NN=C(c2ccc(N)cc2)c2cc3c(cc2C1)OCO3,scaled lipid accumulation score,[1],≤ -0.07 and ≤ -0.006
CC[C@H](C)[C@H]1O[C@]2(C=C[C@@H]1C)C[C@@H]1C[C@@H](C/C=C(\C)[C@@H](O[C@H]3C[C@H](OC)[C@@H](O[C@H]4C[C@H](OC)[C@@H](O)[C@H](C)O4)[C@H](C)O3)[C@@H](C)/C=C/C=C3\CO[C@@H]4[C@H](O)C(C)=C[C@@H](C(=O)O1)[C@]34O)O2.CO[C@H]1C[C@H](O[C@H]2[C@H](C)O[C@@H](O[C@@H]3/C(C)=C/C[C@@H]4C[C@@H](C[C@]5(C=C[C@H](C)[C@@H](C(C)C)O5)O4)OC(=O)[C@@H]4C=C(C)[C@@H](O)[C@H]5OC/C(=C\C=C\[C@@H]3C)[C@]54O)C[C@@H]2OC)O[C@@H](C)[C@@H]1O [Avermectin b1],scaled lipid accumulation score,[1],≤ 0
CC[C@H](C)[C@H]1O[C@]2(C=C[C@@H]1C)C[C@@H]1C[C@@H](C/C=C(\C)[C@@H](O[C@H]3C[C@H](OC)[C@@H](O[C@H]4C[C@H](OC)[C@@H](O)[C@H](C)O4)[C@H](C)O3)[C@@H](C)/C=C/C=C3\CO[C@@H]4[C@H](O)C(C)=C[C@@H](C(=O)O1)[C@]34O)O2.CO[C@H]1C[C@H](O[C@H]2[C@H](C)O[C@@H](O[C@@H]3/C(C)=C/C[C@@H]4C[C@@H](C[C@]5(C=C[C@H](C)[C@@H](C(C)C)O5)O4)OC(=O)[C@@H]4C=C(C)[C@@H](O)[C@H]5OC/C(=C\C=C\[C@@H]3C)[C@]54O)C[C@@H]2OC)O[C@@H](C)[C@@H]1O [Avermectin B1],scaled lipid accumulation score,,≤ 0
CC[C@H](C)[C@H]1O[C@]2(C=C[C@@H]1C)C[C@@H]1C[C@@H](C/C=C(\C)[C@@H](O[C@H]3C[C@H](OC)[C@@H](O[C@H]4C[C@H](OC)[C@@H](O)[C@H](C)O4)[C@H](C)O3)[C@@H](C)/C=C/C=C3\CO[C@@H]4[C@H](O)C(C)=C[C@@H](C(=O)O1)[C@]34O)O2.CO[C@H]1C[C@H](O[C@H]2[C@H](C)O[C@@H](O[C@@H]3/C(C)=C/C[C@@H]4C[C@@H](C[C@]5(C=C[C@H](C)[C@@H](C(C)C)O5)O4)OC(=O)[C@@H]4C=C(C)[C@@H](O)[C@H]5OC/C(=C\C=C\[C@@H]3C)[C@]54O)C[C@@H]2OC)O[C@@H](C)[C@@H]1O [Abamectin],scaled lipid accumulation score,library stock concentration: 2.3 mM,0.027 and ≤ 0
O=C1C=CC[C@@H]2[C@H]3CCCN4CCC[C@@H](CN12)[C@@H]34 [Sophocarpine],scaled lipid accumulation score,[2],≤ 0
same,scaled lipid accumulation score,[1],≤ 0
CCCCC/C=C\C/C=C\C/C=C\C/C=C\CCCC(=O)NCCOP(=O)(O)O [Arachidonoyl Ethanolamide Phosphate],scaled lipid accumulation score,[3],≤ 0
"C/C(=C\c1csc(C)n1)[C@@H]1C[C@@H]2O[C@]2(C)CCC[C@H](C)[C@H](O)[C@@H](C)C(=O)C(C)(C)[C@@H](O)CC(=O)O1 [Epothilone B (EPO906, Patupilone)]",scaled lipid accumulation score,[2],≤ 0
same,scaled lipid accumulation score,[1],≤ 0
CCCCC/C=C\C/C=C\C/C=C\C/C=C\CCCC(N)=O [Arachidonoyl amide],scaled lipid accumulation score,[3],≤ 0
CCCCC/C=C\C/C=C\C/C=C\C/C=C\CCCC(N)=O [Arachidonamide],scaled lipid accumulation score,[3],≤ -0.021
CN1[C@@H]2CC[C@H]1C[C@@H](OC(c1ccccc1)c1ccccc1N)C2 (stereo partly drawn) [Aminobenztropine],scaled lipid accumulation score,[1],0.656
CN1C2CCC1CC(OC(c1ccccc1)c1ccc(Cl)cc1)C2.Cl (stereo not drawn),scaled lipid accumulation score,[1],1.07 (active)
COc1cc(C(=O)OC2CC3CCC(C2)N3C)ccc1O (stereo not drawn) [Fillalbin],scaled lipid accumulation score,,≤ 0
CN1C2CCC1CC(OC(c1ccc(F)cc1)c1ccc(F)cc1)C2.Cl (stereo not drawn),scaled lipid accumulation score,[1],1.29 (active)
CN1[C@H]2C[C@H](OC(=O)[C@H](CO)c3ccccc3)C[C@@H]1[C@@H](O)C2 [Anisodamine],scaled lipid accumulation score,[1],0.076
CN1[C@H]2C[C@H](OC(=O)[C@H](CO)c3ccccc3)C[C@@H]1[C@@H](O)C2,scaled lipid accumulation score,[1],≤ 0
CN1[C@@H]2CC[C@H]1C[C@@H](OC1c3ccccc3CCc3ccccc31)C2 [Deptropine citrate],scaled lipid accumulation score,,0.266
